# Reference: the supplement of paper PMC12494721
# Structures can show the parent of a compound that is named as a salt.
# Experiments:
# Settings in all cases: 20 µM; incubation time: 27 h, anaerobic, 37 °C;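 for the amine columns active = adjusted P below 0.05 in both replicates with a change the same way and a mean fold change under 0.8 or over 1.25; inactive = the rest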
# [1] = test system: Clostridium sporogenes DSM 1664; experiment: growth (OD595) fold change vs plate DMSO controls (fold change (ratio)); higher = more growth
# Outline: (§1)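 The 96-well mGAM cultures had been kept anaerobic for 27 h at 37 °C before being shaken and read at 595 nm. Blank subtraction, compound background correction with 20 µM compound solutions in water, and a calibration factor of 5 turned the readings into OD. Growth is given as the fold change versus the median of plate DMSO controls. Fold changes above 1.5 were set to NA, and the values are means of 2 biological replicates.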
# [2] = test system: Escherichia coli IAI1; experiment: as above
# Outline: as §1
# [3] = test system: Klebsiella aerogenes DSM 30053; experiment: as above
# Outline: as §1
# [4] = test system: Ruminococcus gnavus DSM 108212; experiment: as above
# Outline: as §1
# [5] = test system: Klebsiella aerogenes DSM 30053; experiment: fold change of Histamine concentration vs plate DMSO controls (fold change (ratio)); higher = more amine produced, active = hit call of the paper (significant change in both replicates, either direction)
# Outline: (§2)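 Amine values are fold changes relative to DMSO-only wells on the same plate. They derive from 27 h, 37 °C anaerobic mGAM cultures of four gut bacterial strains in 80 µL wells, dosed at 20 µM final, or 50 µM final for sweeteners. Extraction of the whole culture, LC–triple-quadrupole MS in dynamic MRM mode, external calibration curves and within-batch drift correction were used, with 2 biological replicates averaged.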
# [6] = test system: Clostridium sporogenes DSM 1664; experiment: fold change of Tryptamine concentration vs plate DMSO controls (fold change (ratio)); higher = more amine produced, active = hit call of the paper (significant change in both replicates, either direction)
# Outline: as §2
# [7] = test system: Ruminococcus gnavus DSM 108212; experiment: as above
# Outline: as §2
# [8] = test system: Escherichia coli IAI1; experiment: fold change of Putrescine concentration vs plate DMSO controls (fold change (ratio)); higher = more amine produced, active = hit call of the paper (significant change in both replicates, either direction)
# Outline: as §2
# [9] = test system: Klebsiella aerogenes DSM 30053; experiment: as above
# Outline: as §2
# [10] = test system: Escherichia coli IAI1; experiment: fold change of Cadaverine concentration vs plate DMSO controls (fold change (ratio)); higher = more amine produced, active = hit call of the paper (significant change in both replicates, either direction)
# Outline: as §2
# [11] = test system: Klebsiella aerogenes DSM 30053; experiment: as above
# Outline: as §2
# [12] = test system: Ruminococcus gnavus DSM 108212; experiment: fold change of 2-Phenylethylamine concentration vs plate DMSO controls (fold change (ratio)); higher = more amine produced, active = hit call of the paper (significant change in both replicates, either direction)
# Outline: as §2
smiles,measurement,setting,value
O=C1c2ccccc2C(=O)N1SC(Cl)(Cl)Cl,growth,[1],1.06
same,growth,[2],1
same,growth,[3],0.997
same,growth,[4],0.937
same,fold change of Histamine concentration,[5],1 (inactive)
same,fold change of Tryptamine concentration,[6],0.983 (inactive)
same,fold change of Tryptamine concentration,[7],0.999 (inactive)
same,fold change of Putrescine concentration,[8],1.05 (inactive)
same,fold change of Putrescine concentration,[9],1 (inactive)
same,fold change of Cadaverine concentration,[10],0.969 (inactive)
same,fold change of Cadaverine concentration,[11],0.988 (inactive)
same,fold change of 2-Phenylethylamine concentration,[12],0.999 (inactive)
CS(=O)(=O)NC(=O)c1cc(Oc2ccc(C(F)(F)F)cc2Cl)ccc1[N+](=O)[O-],growth,[1],0.96
same,growth,[2],0.996
same,growth,[3],1.08
same,growth,[4],1
same,fold change of Histamine concentration,[5],0.93 (inactive)
same,fold change of Tryptamine concentration,[6],0.985 (inactive)
same,fold change of Tryptamine concentration,[7],1.02 (inactive)
same,fold change of Putrescine concentration,[8],1.04 (inactive)
same,fold change of Putrescine concentration,[9],1.01 (inactive)
same,fold change of Cadaverine concentration,[10],1.01 (inactive)
same,fold change of Cadaverine concentration,[11],1.02 (inactive)
same,fold change of 2-Phenylethylamine concentration,[12],0.99 (inactive)
O=[N+]([O-])O[C@H]1CO[C@H]2[C@@H]1OC[C@H]2O[N+](=O)[O-] [Isosorbide dinitrate],growth,[1],0.818
same,growth,[2],1.09
same,growth,[3],1.08
same,growth,[4],1.25
same,fold change of Histamine concentration,[5],0.954 (inactive)
same,fold change of Tryptamine concentration,[6],1.03 (inactive)
same,fold change of Tryptamine concentration,[7],1 (inactive)
same,fold change of Putrescine concentration,[8],1.06 (inactive)
same,fold change of Putrescine concentration,[9],0.97 (inactive)
same,fold change of Cadaverine concentration,[10],0.94 (inactive)
same,fold change of Cadaverine concentration,[11],1.02 (inactive)
same,fold change of 2-Phenylethylamine concentration,[12],1.06 (inactive)
CN(C)[C@@H]1C(=O)C(C(N)=O)=C(O)[C@@]2(O)C(=O)C3=C(O)c4c(O)ccc(Cl)c4[C@@](C)(O)[C@H]3C[C@@H]12 [Chlortetracycline hydrochloride],growth,[1],0.00816
same,growth,[2],0.064
same,growth,[3],0.0706
same,growth,[4],0.431
same,fold change of Histamine concentration,[5],0.0679 (active)
same,fold change of Tryptamine concentration,[6],0.0172 (active)
same,fold change of Tryptamine concentration,[7],0.302 (active)
same,fold change of Putrescine concentration,[8],0.253 (active)
same,fold change of Putrescine concentration,[9],0.47 (inactive)
same,fold change of Cadaverine concentration,[10],0.146 (active)
same,fold change of Cadaverine concentration,[11],0.483 (inactive)
same,fold change of 2-Phenylethylamine concentration,[12],0.271 (active)
C[N+]1([O-])[C@@H]2C[C@@H](OC(=O)[C@H](CO)c3ccccc3)C[C@H]1[C@@H]1O[C@@H]12 (some centres undefined) [Scopolamin-N-oxide hydrobromide],growth,[1],1.05
same,growth,[2],1.03
same,growth,[3],1.01
same,growth,[4],0.938
same,fold change of Histamine concentration,[5],0.988 (inactive)
same,fold change of Tryptamine concentration,[6],1.01 (inactive)
same,fold change of Tryptamine concentration,[7],1.13 (inactive)
same,fold change of Putrescine concentration,[8],1 (inactive)
same,fold change of Putrescine concentration,[9],0.931 (inactive)
same,fold change of Cadaverine concentration,[10],0.991 (inactive)
same,fold change of Cadaverine concentration,[11],1.01 (inactive)
same,fold change of 2-Phenylethylamine concentration,[12],1.13 (inactive)
CC(C)c1cccc(C(C)C)c1O [Propofol],growth,[1],1.24
same,growth,[2],1.01
same,growth,[3],1
same,growth,[4],1.03
same,fold change of Histamine concentration,[5],1.05 (inactive)
same,fold change of Tryptamine concentration,[6],0.931 (inactive)
same,fold change of Tryptamine concentration,[7],0.964 (inactive)
same,fold change of Putrescine concentration,[8],0.865 (inactive)
same,fold change of Putrescine concentration,[9],1.01 (inactive)
same,fold change of Cadaverine concentration,[10],1.34 (active)
same,fold change of Cadaverine concentration,[11],0.989 (inactive)
same,fold change of 2-Phenylethylamine concentration,[12],0.908 (inactive)
O=C(O)C(F)(F)C(F)(F)C(F)(F)C(F)(F)C(F)(F)C(F)(F)C(F)(F)C(F)(F)F [PFNA (Perfluorononanoic acid)],growth,[1],1.04
same,growth,[2],1
same,growth,[3],1.01
same,growth,[4],1.05
same,fold change of Histamine concentration,[5],1.01 (inactive)
same,fold change of Tryptamine concentration,[6],0.955 (inactive)
same,fold change of Tryptamine concentration,[7],0.968 (inactive)
same,fold change of Putrescine concentration,[8],1.01 (inactive)
same,fold change of Putrescine concentration,[9],0.994 (inactive)
same,fold change of Cadaverine concentration,[10],1.03 (inactive)
same,fold change of Cadaverine concentration,[11],0.982 (inactive)
same,fold change of 2-Phenylethylamine concentration,[12],0.915 (inactive)
